CYP2C9 activ: human CYP2C9 activators, primary screen, biochemical, luminescence; recombinant CYP2C9, luciferin-H conversion; active compounds read high; factor 1 = untreated enzyme, 0 = blocked; Cytochrome P450 2C9 (Homo sapiens), P11712; 96,000 tested, 1.4% active; activation factor at 5 µM;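 active = activation factor of 2 or more for CYP2C9 at a 5 µM dose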;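 note: 0 = sulfaphenazole-blocked wells and 1 = vehicle-only wells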
PLAP activator: PLAP enzyme activators, biochemical, luminescence, HTS; activation fold at 20 µM; purified PLAP enzyme, luminescent substrate read-out; active compounds read high; 96,000 tested, 1.2% active; in the data active = activation fold above about 2
Target sequence (P05187 whole entry, looked up): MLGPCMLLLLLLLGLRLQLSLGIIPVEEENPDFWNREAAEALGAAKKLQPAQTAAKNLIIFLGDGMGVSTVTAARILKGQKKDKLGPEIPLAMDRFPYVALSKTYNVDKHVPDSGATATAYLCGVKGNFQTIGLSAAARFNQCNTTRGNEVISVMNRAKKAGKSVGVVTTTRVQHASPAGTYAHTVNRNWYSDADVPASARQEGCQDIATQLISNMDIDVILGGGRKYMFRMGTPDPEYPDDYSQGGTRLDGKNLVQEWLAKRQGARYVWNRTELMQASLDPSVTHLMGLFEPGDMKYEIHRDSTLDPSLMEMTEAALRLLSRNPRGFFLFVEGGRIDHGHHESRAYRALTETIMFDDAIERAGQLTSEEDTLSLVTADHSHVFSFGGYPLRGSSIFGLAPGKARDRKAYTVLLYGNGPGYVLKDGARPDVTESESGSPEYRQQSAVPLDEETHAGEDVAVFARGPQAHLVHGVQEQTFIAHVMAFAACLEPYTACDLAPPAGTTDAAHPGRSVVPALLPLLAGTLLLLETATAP
CYP2C9 inhib: blockers of cytochrome P450 2C9 activity – biochemical, luminescence, ADME assay, primary screen; CYP2C9 Supersomes, luciferin-H conversion; inhibition, % at 5 µM; 96,000 tested, 20% active;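 active = blocking of liver enzyme CYP2C9 beyond about 50% at 5 µM, limit read from the data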
CYP2C19 act: human CYP2C19 activators, primary screen, biochemical, luminescence | recombinant CYP2C19, luciferin-H EGE luminescence; active compounds read high; 0 = fully inhibited enzyme, 1 = untreated enzyme | 96,000 tested, under 10 active | activation factor at 5 µM | AID 1025, 2008;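 active = activation factor of at least 2 at 5 µM in the primary screen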;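 note: 0 = wells with 2.5 mM tranylcypromine and 1 = vehicle-only wells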
CYP2C19 inh: blockers of cytochrome P450 2C19 activity – biochemical, luminescence, ADME assay, primary screen | CYP2C19 Supersomes, luciferin-H EGE luminescence, 30 min | inhibition, % at 5 µM | P33261 | 96,000 tested, 21% active | AID 778, 2007;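 active = CYP2C19 inhibition above a set limit at 5 µM in the primary screen, cut at about 50% in these data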;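 note: plate controls were negative control wells for no effect and 2.5 mM tranylcypromine positive control for full effect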
Starred values were filed as active, the others as inactive; · = no result shown. In the library only some 31% were active in any assay of this set; here they are far more common.

SMILES | CYP2C9 activ | PLAP activator | CYP2C9 inhib | CYP2C19 act | CYP2C19 inh
COCCNC(=O)CSc1nnc2c(Cl)cc(Cl)cn12 | 0.8 | 0.9 | 22.0 | 0.9 | 7.9
O=C(Nc1ccc2c3c(cccc13)CC2)c1ccco1 | 2* | 0.8 | -98.6 | 0.8 | 22.8
COc1ccc(N(CC(=O)O)S(=O)(=O)c2ccc(OC)c(OC)c2)cc1 | 0.7 | 1.1 | 28.9 | 0.8 | 22.0
CCOC(=O)C1CN(S(=O)(=O)c2ccc(OC)cc2)c2cc(CC(=O)OC)ccc2O1 (configuration not stated) | 0.7 | 1.3 | 29.7 | 0.1 | 92.7*
O=C(CS(=O)(=O)c1cn(Cc2ccc(Cl)cc2)c2ccccc12)N1CCCC1 | 0.3 | 1.6 | 70.2* | 0.2 | 76.5*
Cn1nc(C(=O)NCc2cccnc2)c2ccccc2c1=O | 0.4 | 1 | 59.6* | 0.2 | 77.6*
CC(=O)Oc1c(Cl)cc(Cl)cc1/C=C/c1ccc2ccccc2n1 | 1 | 1 | 3.0 | 0.9 | 6.7
c1ccc(CN2CCC(Nc3nc(-c4ccccc4)nc4ccccc34)CC2)cc1 | 0.1 | 1.5 | 86.2* | 0.4 | 60.6*
CN1CCN(Cc2nc3c(c(=O)[nH]c(=O)n3C)n2Cc2c(F)cccc2Cl)CC1 | 1.1 | 1.2 | -11.1 | 1.2 | -15.5
CNc1c([N+](=O)[O-])cnn1-c1ccccc1Cl | 0.8 | 1 | 23.6 | 0.8 | 16.3
COC(=O)Cc1cc(=O)[nH]c(/N=C(\N)Nc2ccc(C)cc2)n1 | 0.9 | 2.1* | 8.8 | 1.1 | -11.7
O=C(CSc1nc(-c2ccc(F)cc2)cs1)N1CCN(C(=O)c2ccco2)CC1 | 1.3 | 1.1 | -30.4 | 0.2 | 75.6*
O=C(/C=C/c1ccccc1Cl)NCc1ccccc1 | 2.1* | 0.9 | -110.0 | 0.9 | 7.6
CCc1cc2cc3c(cc2nc1SCC(=O)Nc1cc(C)on1)OCO3 | 1.2 | 1.2 | -23.1 | 1.1 | -14.7
COC(=O)c1c(C)n(-c2ccc(OC)cc2)c2ccc(O)cc12 | 0.3 | 0.8 | 66.7* | 0.2 | 79.2*
CCC(=O)N1CCCc2cc(S(=O)(=O)N3CCN(c4ccccn4)CC3)ccc21 | 0.2 | 1.6 | 79.7* | 0.5 | 50.1*
CCOC(=O)c1c(C)[nH]c(C)c1C(=O)CSc1nnnn1-c1ccccc1 | 0.1 | 0.9 | 88.1* | 0 | 99.0*
CCNc1nc(NC(C)C)nc(Oc2ccc(OCCOc3ccc(C)cc3)nn2)n1 | 0.7 | 1.4 | 28.3 | 0.6 | 39.9
C=C(C)COc1ccc(-c2[nH]ncc2Oc2ccccc2OC)c(O)c1 | 0.2 | 2* | 84.7* | 0.4 | 61.1*
CCN(CC)c1ccc(NC(=O)/C=C\c2ccccc2Cl)cc1 | 2.3* | 0.7 | -125.0 | 0.3 | 71.2*
Cc1ccc(S(=O)(=O)N2CCN(S(=O)(=O)c3ccc(C)cc3)C3OCCOC32)cc1 (configuration not stated) | 1 | 0.8 | -1.6 | 1.1 | -14.1
CC(C)NC(=O)c1cc2cc(Br)ccc2oc1=O | 0.5 | 1.6 | 50.0* | 0.4 | 61.3*
CCn1c(SCC(=O)Nc2nonc2C)nnc1-c1ccoc1C | 0.9 | 1 | 9.0 | 0.7 | 33.4
CN(CCc1ccccn1)S(=O)(=O)c1ccccc1F | 1.3 | 0.8 | -32.8 | 0.4 | 64.4*
O=C1c2ccccc2C(=O)N1CC(O)Cn1nnc2ccccc21 (configuration not stated) | 0.7 | 1 | 34.2 | 0.4 | 58.9*
SMILES | CYP2C9 activ | PLAP activator | CYP2C9 inhib | CYP2C19 act | CYP2C19 inh
O=C1Cn2c(nc3ccccc32)N1c1cccc(C(F)(F)F)c1 | 0.7 | 0.9 | 31.0 | 0.4 | 59.0*
O=C(NC1CCCC1)C(NS(=O)(=O)c1cccc2nsnc12)c1ccccc1 (configuration not stated) | 0.5 | 0.9 | 50.5* | 0.9 | 6.4
CCN(CC)c1ccc(-c2nnc(SCC(=O)Nc3ccccc3C#N)n2-c2ccccc2)cc1 | 0.3 | 1.3 | 74.1* | 0.5 | 51.8*
O=C1/C(=C/c2cccnc2)Oc2cc(OS(=O)(=O)c3ccccc3)ccc21 | 0.4 | 1.2 | 56.5* | 0.7 | 34.8
O=C(NCc1ccc2c(c1)OCO2)c1cccc(Cl)c1 | 0.6 | 0.9 | 35.1 | 0 | 98.5*
CCCC1=C(C(=O)OCC)C(c2ccc(N(C)C)cc2)n2ncnc2N1 (configuration not stated) | 0.9 | 1.2 | 13.6 | 0.8 | 16.3
CCOc1ccc(N(CC(N)=O)S(=O)(=O)c2ccc(F)cc2)cc1 | 0.9 | 1 | 12.3 | 0.6 | 36.9
CCOC(=O)c1ccccc1NC(=O)Cn1cnc2c(oc3ccccc32)c1=O | 0.6 | 0.9 | 42.7 | 0.8 | 15.4
C1=C(c2cccc3ccccc23)N2CCN=C2S1 | 0.8 | 0.7 | 24.7 | 0.7 | 32.1
Cn1nnnc1SCC(=O)Nc1c(Cl)cccc1Cl | 0.8 | 1 | 15.3 | 0.9 | 9.5
O=C(NCCS(=O)CCNC(=O)C(F)(F)F)C(F)(F)F | 1.1 | 0.9 | -5.8 | 1.1 | -6.0
CCOC(=O)N1CCN(c2cc(NCCC(=O)O)c3c4c(onc24)-c2ccccc2C3=O)CC1 | 0.5 | 1.4 | 47.4 | 0.7 | 31.4
COc1ccc(-c2nc3n(n2)C(c2ccccc2)C2=C(CCCC2=O)N3)cc1OC (configuration not stated) | 0.7 | 1 | 28.1 | 0.9 | 14.4
Cn1c(=O)oc2cc(S(=O)(=O)N3CCCC(C(=O)N4CCc5ccccc5C4)C3)ccc21 (configuration not stated) | 0.5 | 1.6 | 47.6 | 0.1 | 91.4*
COc1ccc(N(C)S(=O)(=O)c2cccc(C(=O)Nc3ccc(-n4cnnn4)cc3)c2)cc1 | 0.2 | 1 | 84.6* | 0.3 | 70.0*
Cc1cc(NC(=O)CSc2nc(C3CCCCC3)nc3ccccc23)no1 | 0.7 | 0.9 | 25.4 | 0.8 | 23.3
O=c1[nH]c2cc3c(cc2cc1C(c1nnnn1CC1CCCO1)N1CCCCCC1)OCCO3 (configuration not stated) | 0.2 | 1.5 | 78.7* | 0.9 | 6.9
CCOc1ccc(-c2[nH]ncc2Oc2ccccc2OC)c(O)c1 | 0 | · | 98.3* | 0 | 99.3*
